We go through 14 compounds from PubChem BioAssay (EPA / NIEHS).

Where “and” joins values, the source holds several entries; their conditions need not be identical. Identical values can stand only once. Inconclusive results are not listed. Some compounds were tested as several samples or in several runs, with calls that do not always agree. Calls of active or inactive are those of the source. How the source made its calls, unless noted: active means hit-call score of the fitted dose curve at least 0.9, where 1 is the maximum; inactive means score below 0.9.

Read-out in experiment [1]: Human Leukocyte Antigen - DR isotype (HLADR), HLA-DRA (gene 3122)
The experiment can be described thus: BSK_3C_HLADR: BioMAP Diversity Plus: 3C Assay for Human Leukocyte Antigen - DR isotype (HLADR) Biomarker Activity (AID 2283019).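 On outcome: ELISA of cell-surface HLA-DR on HUVEC 24 h after dosing.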 The note with it: primary human endothelial cells (HUVEC); actives raise or lower the signal. The gist of the method: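 Compound added to primary HUVEC cultures, 24 h incubation, then HLA-DR determined by ELISA; endpoint derived by bidirectional fitting relative to DMSO negative control.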

Read-out in experiment [2]: Interleukin-8 (IL8), CXCL8 (gene 3576)
The experiment can be described thus: BSK_3C_IL8: BioMAP Diversity Plus: 3C Assay for Interleukin-8 (IL8) Biomarker Activity (AID 2283020). Conditions: primary human endothelial cells (HUVEC); actives raise or lower the signal. The gist of the method:
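HUVEC, 3C stimulation; 24 h compound exposure; IL-8 read by ELISA; gain or loss of signal fitted relative to DMSO control.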

Read-out in experiment [3]: Monokine induced gamma interferon (MIG), CXCL9 (gene 4283)
The experiment can be described thus: BSK_3C_MIG: BioMAP Diversity Plus: 3C Assay for Monokine induced gamma interferon (MIG) Biomarker Activity (AID 2283021).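 On AC50: MIG protein level measured by immunoassay in the treated endothelial cultures.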 The note with it: primary human endothelial cells (HUVEC); actives raise or lower the signal. The gist of the method:
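HUVEC, 3C system; 24 h chemical exposure; MIG by ELISA; bidirectional fit vs DMSO baseline.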

For experiment [4], the target named is human Vitamin D Receptor (VDR), VDR (gene 7421) (UniProt P11473). Briefly: ATG_VDR_TRANS: Attagene TRANS-FACTORIAL HepG2 Assay for human Vitamin D Receptor (VDR) (AID 2283022; active means hit-call score of the fitted dose curve at least 0.9, where 1 is the maximum). The gist of the method: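 Multiplexed TRANS reporter in HepG2; 24 h treatment; reporter mRNA by RT-PCR plus capillary electrophoresis; upregulation scored relative to DMSO.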
Experiment [5] can be described thus: BSK_3C_SRB: Viability Assessment in the BioMAP Diversity Plus: 3C Assay (AID 2283023).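 Further: fitted both ways against DMSO so a hit may be signal rise or drop.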 The note with it: primary human endothelial cells (HUVEC). The gist of the method: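 Overt cytotoxicity is gauged in parallel confluent HUVEC cultures by SRB total-protein staining at the time of biomarker measurement, 24 h after dosing. Gain or loss of signal is fitted versus DMSO.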

Experiment [6] in a line: BSK_3C_Vis: BioMAP Diversity Plus: 3C Assay for Morphology Visualization (AID 2283025).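 Further: fitted both ways so gain or loss versus DMSO counts.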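 On AC50: light microscopy image of cell morphology used as background control.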 The note with it: primary human endothelial cells (HUVEC). The gist of the method:
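HUVEC, 3C system; light microscopy of morphology at 24 h post-dose. Bidirectional fit vs DMSO baseline. Secondary readout, background-control function.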

Experiment [7] in a line: BSK_4H_SRB: Viability Assessment in the BioMAP Diversity Plus: 4H Assay (AID 2283027).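 Further: cells exposed to compound for 24 h before staining.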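 On AC50: curves fitted both ways versus DMSO so AC50 may be loss or gain.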 Conditions: primary human endothelial cells (HUVEC). The gist of the method: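 Cytotoxicity read-out in primary human endothelial cells: after 24 h compound exposure, cells were TCA-fixed (10%), stained with 0.1% SRB and absorbance taken at 560 nm. Values fitted in both directions relative to DMSO.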

Read-out in experiment [8]: Pselectin, SELP (gene 6403)
Briefly: BSK_4H_Pselectin: BioMAP Diversity Plus: 4H Assay for Pselectin Biomarker Activity (AID 2283026). The note with it: primary human endothelial cells (HUVEC); actives raise or lower the signal. The gist of the method: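 HUVEC, 24 h chemical exposure; P-selectin read by ELISA. Bidirectional curve fit vs DMSO baseline; gain or loss of signal scored.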

Experiment [9] can be described thus: BSK_BE3C_SRB: Viability Assessment in the BioMAP Diversity Plus: BE3C Assay (AID 2283028).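 Further: measured 24 h after chemical dosing.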 The note with it: primary human bronchial epithelial cells. The gist of the method:
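SRB total-protein staining (0.1%, after TCA fixation) of chemically dosed human bronchial epithelial primary cells at 24 h; DMSO serves as the negative control for bidirectional curve fitting.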

Read-out in experiment [10]: Matrix Metallopeptidase 1 (MMP1), MMP1 (gene 4312)
Briefly: BSK_BE3C_MMP1: BioMAP Diversity Plus: BE3C Assay for Matrix Metallopeptidase 1 (MMP1) Biomarker Activity (AID 2283024). The note with it: primary human bronchial epithelial cells; actives raise or lower the signal. The procedure, abridged:
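ELISA read-out of MMP1 in human lung bronchial epithelial primary cultures, 24 h post-dose; bidirectional curve fit vs DMSO baseline, gain or loss of signal scored.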

Chain of human Vitamin D Receptor (VDR), VDR (gene 7421) (P11473 whole entry, looked up): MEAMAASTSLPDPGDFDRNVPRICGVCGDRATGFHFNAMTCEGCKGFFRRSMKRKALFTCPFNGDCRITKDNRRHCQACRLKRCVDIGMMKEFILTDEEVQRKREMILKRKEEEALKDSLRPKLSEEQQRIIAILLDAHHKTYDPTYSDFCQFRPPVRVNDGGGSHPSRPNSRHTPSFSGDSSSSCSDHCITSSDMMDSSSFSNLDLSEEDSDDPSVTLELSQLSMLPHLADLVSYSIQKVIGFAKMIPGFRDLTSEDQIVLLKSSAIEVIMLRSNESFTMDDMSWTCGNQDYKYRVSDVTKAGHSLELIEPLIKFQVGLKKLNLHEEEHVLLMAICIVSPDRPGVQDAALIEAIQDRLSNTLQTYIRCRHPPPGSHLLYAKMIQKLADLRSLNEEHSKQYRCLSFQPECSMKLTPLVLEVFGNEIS

Regarding `CCCCOC(=O)c1ccccc1C(=O)OCCCC`, the outcome in [1], in [2], in [3], in experiment [4], in experiment [5] and in [6] was inactive. Further, the outcome in experiment [7] was inactive. Moreover, the half-maximal activity concentration (AC50) in [5] was 15.2 µM (active).
In the case of `CCCCNC(=O)n1c(NC(=O)OC)nc2ccccc21`, the AC50 in experiment [1] is 13.7 µM (active); in experiment [5], 8.93 µM (active); in [6] it was 9.8 µM (active); in [7], 14 µM (active). The outcome in experiment [2], in experiment [3], in experiment [4] and in experiment [8] was inactive.
Consider `CCON=C(CC)C1=C(O)CC(c2c(C)cc(C)cc2C)CC1=O` (configuration not stated), for which the result in experiment [1], in experiment [2], in experiment [3], in experiment [5], in experiment [6] and in [7] was inactive.
Regarding `CO/C=C(/C(=O)OC)c1ccccc1Oc1cc(Oc2ccccc2C#N)ncn1`, the AC50 in [1] was 19.6 µM (active) [middle of 4 runs]; in experiment [3], 38.1 µM (active) and 33.2 µM (active) and 32.7 µM (active); in experiment [5], 20 µM (active) [middle of 4 runs]; in experiment [6], 39.6 µM (active) and 42 µM (active); in experiment [7], 26.7 µM (active) and 16.4 µM (active) and 24.2 µM (active). Besides, the result in experiment [3], in [4], in [6], in experiment [7] and in experiment [9] was inactive.
In the case of `COP(=S)(OC)Oc1nc(Cl)c(Cl)cc1Cl`, the result in [1], in experiment [2], in experiment [3], in experiment [10] and in [7] was inactive. Besides, the AC50 was 20 µM (active) in [5] and 39 µM (active) in experiment [6].
`COP(N)(=O)SC` (configuration not stated): the result in experiment [1], in experiment [2], in [3], in [5], in experiment [6] and in experiment [7] was inactive.
On to `CCc1nn(C)c(C(=O)NCc2ccc(C(C)(C)C)cc2)c1Cl`, for which the AC50 in [1] is 17.3 µM (active); in [2], 20 µM (active); in [3] it was 34 µM (active); in [5], 25.3 µM (active); in experiment [6], 37.2 µM (active); in experiment [8], 26.9 µM (active). The AC50 in experiment [7] is 33.7 µM (active). For the same compound, the result in experiment [10] was inactive.
As to `O=C(O)c1nc(Cl)ccc1Cl`, the result in experiment [1], in experiment [2], in experiment [3], in experiment [5], in experiment [6] and in [7] was inactive. In experiment [9], the result was inactive. Moreover, the AC50 in experiment [6] is 39 µM (active).
Turning to `C#CCOS(=O)OC1CCCCC1Oc1ccc(C(C)(C)C)cc1` (configuration not stated), the half-maximal activity concentration (AC50) was 6.28 µM (active) in experiment [1]; 7.04 µM (active) in [2]; 20 µM (active) in experiment [3]; 12.3 µM (active) in [5]; 5.07 µM (active) in [6]; 11.3 µM (active) in [7].
In the case of `COC(=O)C=C(C)OP(=O)(OC)OC`, the result in [1], in experiment [2], in [3], in [5], in experiment [10] and in experiment [6] was inactive. The outcome in experiment [7] was inactive.
As to `CCCCC(CC)COC(=O)c1ccccc1C(=O)OCC(CC)CCCC` (configuration not stated), the half-maximal activity concentration (AC50) in experiment [1] was 15.5 µM (active); in [5], 10.5 µM (active); in [6] it was 39 µM (active). In addition, the result in experiment [2], in experiment [3] and in experiment [7] was inactive.
Turning to `CCNc1nc(Cl)nc(NCC)n1`, the result in [1], in experiment [2], in experiment [3], in experiment [4], in experiment [5] and in experiment [6] was inactive. The outcome in experiment [7] and in experiment [9] was inactive.
Regarding `COC(=O)N(OC)c1ccccc1COc1ccn(-c2ccc(Cl)cc2)n1`, the AC50 in experiment [1] is 7.6 µM (active); in experiment [2] it was 13.5 µM (active); in experiment [5], 20 µM (active); in [6], 13.7 µM (active); in [7], 10.5 µM (active). The outcome in [3] and in experiment [10] was inactive.
Turning to `CCCCNC(=O)OCC#CI`, the AC50 was 8.66 µM (active) and 11 µM (active) in [1]; 26.2 µM (active) and 28.9 µM (active) in experiment [2]; 32.3 µM (active) and 34.4 µM (active) in [3]; 18.9 µM (active) and 21.1 µM (active) in experiment [5]; 11.9 µM (active) and 14.4 µM (active) in [6]; 29 µM (active) and 27.9 µM (active) in experiment [7]. Besides, the outcome in experiment [4] was inactive.

In general, AC50 refers to the concentration giving half of the maximal activity seen.
